This is an account of results in the supplement of paper PMC7156485.

A number with no mark means an inactive call.
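Note: TDF is a line of transformed human dermal fibroblasts of mesenchymal origin.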

The subject of this test is TDF. As to the kind of experiment: H1.0 immunofluorescence intensity relative to DMSO (% of DMSO); higher = stronger H1.0 induction, active = 120 or more. The conditions noted are these: concentration: 10 µM; 24 h. An outline of the steps: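 Cells were seeded at 800 per well in 384-well plates with RPMI containing 10% FBS; both HCC1569 and TDF lines were used. Compounds were added at 10 µM for 24 h at 37 °C, in triplicate, before fixation in 3.7% formaldehyde and staining with a rabbit anti-H1.0 antibody, an AlexaFluor 647 secondary and DAPI. H1.0 nuclear intensity or cell number is reported as percent of the plate control using the median of replicates, and HCC1569 values were smoothed for positional effects.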
As to `O=C(CCCc1ccc(-c2ccccc2F)cc1)Nc1ccc(O)cc1` [MK2a Inhibitor], the H1.0 immunofluorescence intensity is 157 (active).
Then `CCN1CCN(C(=O)NC(C(=O)NC2C(=O)N3C(C(=O)O)=C(CSc4nnnn4C)CSC23)c2ccc(O)cc2)C(=O)C1=O` (configuration not stated) [Cefoperazone acid], with 91.9; and `O=C(Nc1ccccc1)c1cc([N+](=O)[O-])ccc1Cl`, with 100.
Then `CCn1c(-c2nonc2N)nc2c(C#CC(C)(C)O)ncc(OCC3CCCNC3)c21` (configuration not stated), with 103.
For the molecule `CCCCCOC(=O)Nc1nc(=O)n(C2OC(C)C(O)C2O)cc1F` (configuration not stated) [Capecitabine], the H1.0 immunofluorescence intensity is 101.
Then `CCCOC(=O)c1cc(O)c(O)c(O)c1` [N-Propyl gallate], with 100; and `CN1C2CCC1CC(OC(c1ccccc1)c1ccccc1)C2.CS(=O)(=O)O` (configuration not stated) [Benztropine mesylate], with 97.6; and `O=C(NCCCCCCNC(=O)ON=C1CCCCC1)ON=C1CCCCC1`, with 98.
Then `COc1cc(C2CC(=O)c3c(O)cc(O)cc3O2)ccc1O` (configuration not stated) [Homoeriodictyol], with 99; and `O=C1NC(=O)C(=Cc2cccc(C(F)(F)F)c2)S1` [PIM1/2 Kinase Inhibitor V], with 102; and `Clc1ccccc1C(c1ccccc1)(c1ccccc1)n1ccnc1` [Clotrimazole], with 104.
Next, `CN1C(CC(=O)c2ccccc2)CCCC1CC(O)c1ccccc1.Cl` (stereo not drawn) [alpha-Lobeline hydrochloride]: 93.7.
